Among the data in PubChem BioAssay are z-score values, retold here.

A number with no mark means an inactive call.

The assay can be described thus: optical density shifts of acrAB sulA E. coli – strain DRC41, OD650, 48 h, E. coli filamentation inducer project, primary screen (AID 1152).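 Also: E. coli MC1000 strain DRC41 lacking acrAB efflux pump and sulA.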 The settings on record: higher = more signal, called active from +8 up or from −8 down.
Turning to `COc1ccc([Si](C)(C)[C@@H]2[C@@H](CCO)O[C@]3(C(=O)N(Cc4ccc(NC(C)=O)cc4)c4ccccc43)[C@H]2C)cc1`, the z-score is 0.694.

As to `CCCCC(=C=CC[C@H](O)c1ccccc1OCCO)C[C@H](O)COCc1ccccc1`, the z-score is -0.16.

Take `COC(=O)[C@H]1COC(c2ccc(OCCCO)cc2)=N1`: the z-score was -0.13.

Turning to `CC(C)C[C@@H]1NC(=O)[C@H]2C[C@@H](C(=O)NCCCCCCN(C)C)[C@@H](c3cccc(OCCO)c3)N2C1=O`, the z-score is -0.054.

Turning to `O=C1O[C@@H](c2ccccc2)[C@@H](c2ccccc2)N2[C@@H](c3ccccc3OCCO)[C@]3(C(=O)Nc4ccc(C#CCCO)cc43)[C@@H](C(=O)O)[C@H]12`, the z-score was 0.0825.

As for `CC(C)NC(=O)[C@@]1(C)c2ccccc2C(=O)N(Cc2cc(F)cc(C(F)(F)F)c2)[C@H]1c1ccc(CO)cc1`, the z-score is 0.0051. On to `O=C1O[C@@H](c2ccccc2)[C@@H](c2ccccc2)N2[C@@H](c3ccc(OCCO)cc3)[C@]3(C(=O)Nc4ccccc43)[C@@H](C(=O)N3CCN(c4ncccn4)CC3)[C@H]12`, for which the z-score is 0.777. For the molecule `CCc1cc2c(nc1CC)CCN(CCC(C)=NOC[C@@H](O)[C@H]1O[C@@H]3OC(C)(C)O[C@@H]3[C@H]1O)C2`, the z-score is -1.12. Regarding `C=CC[C@@H]1C=C[C@H](ON=C(C)CCN2CCc3nc(CC)c(CC)cc3C2)[C@@H](CO)O1`, the z-score was 0.31. `CN(C)CCCNC(=O)[C@@H]1c2ccccc2C(=O)N(Cc2cc(F)cc(C(F)(F)F)c2)[C@H]1c1ccc(CO)cc1`: the z-score was -0.72.

`O=C1[C@H]2[C@H]3[C@H](O)[C@H](O)CC(=NOC[C@@H](O)COCc4ccco4)[C@H]3CC[C@H]2C(=O)N1c1cccc(Oc2ccccc2)c1`: the z-score was 0.66. For the molecule `CS(=O)(=O)CCOC(=O)C1=CC(CCCO)=CC(c2cccs2)N(Cc2cccc(OC(F)(F)F)c2)C=C1C(=O)OCCS(C)(=O)=O` (stereo unspecified), the z-score was -0.697.

`CC(CCC(=O)OC[C@H]1O[C@H](C#Cc2ccccc2)C=C[C@@H]1Oc1ccc(C)cc1)=NO[C@@H](C)c1cn([C@H](CO)Cc2ccccc2)nn1`: the z-score is -0.913. `COc1ccc(O[C@H]2C=C[C@@H](c3ccccc3)O[C@@H]2COC(=O)CCC(C)=NO[C@@H](C)c2cc(-c3c(C)cc(C)cc3C)no2)cc1`: the z-score is 0.409. Consider `CC(C)[C@@H](OCc1ccccc1)[C@H](C)C=NO[C@H](C)c1cn([C@H](CO)Cc2ccccc2)nn1`, for which the z-score is -0.489. Regarding `COc1cccc([C@H]2Oc3ccc(OC)cc3C(=NOC(C)CN3CCCc4nc(C)c(C)cc43)[C@@H]2O)c1` (stereo partly specified), the z-score is -0.304. For `O=C1C[C@@H](O)[C@@H](O)[C@@H]2[C@@H]3C(=O)N(C4CCCCC4)C(=O)[C@@H]3CC[C@H]12`, the z-score is -0.246. The same measure for `COc1ccc([Si](C)(C)[C@H]2[C@H](CC(=O)N3CCC[C@H]3CO)O[C@@]3(C(=O)N(Cc4cccc(N5C(=O)COc6ccccc65)c4)c4ccccc43)[C@@H]2C)cc1`: 1.62. The same measure for `CC(C)NC(=O)[C@@]1(c2ccc([N+](=O)[O-])cc2)CC(=O)N(CC23CC4CC(CC(C4)C2)C3)[C@@H]1c1ccc(CO)cc1I`: -0.805. With `C=CCOC(=O)[C@H]1[C@@H]2C(=O)O[C@@H](c3ccccc3)[C@@H](c3ccccc3)N2[C@@H](c2ccc(OCCOC(=O)[C@H]3C[C@H]4C(=O)N5CCC[C@H]5C(=O)N4[C@H]3c3cccc(OCCO)c3)cc2)[C@]12C(=O)Nc1ccc(I)cc12`, the z-score is -0.709.

Regarding `CC(C)CN1CCc2nc(-c3ccccc3)c3c(c2CC1)CO[C@@H](C)C3`, the z-score is 0.0991.

For the molecule `CC(C)OC(=O)C=C1C[C@@H](c2ccc(C#N)cc2)O[C@@H](c2ccc(C#N)cc2)O1`, the z-score was 0.197. Turning to `C=CC[C@@H]1C=C[C@H](ON=C[C@@H](OC)[C@H](C)C=CCC(=O)OC)[C@@H](CO)O1`, the z-score is 0.324. Take `CN1C(=O)C2C(C1=O)C1C=C(CCCO)C2C(c2ccc(CN3CCCC3)cc2)N1C` (stereo unspecified): the z-score is -0.204.

For the molecule `COCC(=C=CC[C@@H](O)c1ccccc1OCCO)CCO`, the z-score is 0.825. Take `COCCOC(=O)N1C(=O)[C@@]2(c3cc(C#CCNC(N)=O)ccc31)[C@H](c1ccc(O)cc1)N1[C@H](c3ccccc3)[C@H](c3ccccc3)OC(=O)[C@H]1[C@@H]2C(=O)N1CCCCCCC1`: the z-score was 0.455.
